Measured values: the supplement of paper PMC12636033
± gives the standard deviation of the averaged measurements. Whole data set: some 33,000 sequences, median “E-score (rank enrichment, -0.5 to 0.5)” near -0.0075, cut for the highest 2% near 0.23. Many of the other results were omitted from the sample, so the highest values are more common in it than they were.

These sequences were tested on WT Max(13-93) synthetic (M65Nle) (assay: PBM 8-mer E-score (E-score (rank enrichment, -0.5 to 0.5)); higher = stronger preferential binding).
Method: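 Protein binding microarray (universal PBM chip covering all 10-mers in fixed probe flanks) with chemically synthesized human Max(13-93) bHLH-LZ analogs (not full-length Max) bearing noncanonical residues (hArg, Tha, Aib, Nle at 65) and aromatic Cys staples. Read-out per 8-mer (and its reverse complement): E-score (rank-based enrichment, -0.5 to 0.5) and Z-score of median probe intensity.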

| Sequence | PBM 8-mer E-score |
| --- | --- |
| CCGTGGAC | -0.137 ± 0.023 |
| ATGGAGCC | -0.159 ± 0.086 |
| AGCGCCTC | -0.185 ± 0.038 |
| CCTGGCCC | -0.288 ± 0.052 |
| ACGTGTCT | 0.363 ± 0.00056 |
| CATGATAA | 0.296 ± 0.039 |
| AAACTCAG | -0.0399 ± 0.035 |
| GCGTGGGA | 0.238 ± 0.035 |
| AACAATTC | 0.146 ± 0.012 |
| ATGAATGG | 0.311 ± 0.023 |
| ACCCACGT | 0.359 ± 0.02 |
| GGCACATA | -0.00374 ± 0.019 |
| AATGCAAG | 0.117 ± 0.074 |
| CAAAACAA | 0.129 ± 0.06 |
| CGGAACAG | -0.184 ± 0.097 |
| AAACACGG | -0.0068 ± 0.091 |
| GTATCATA | 0.248 ± 0.1 |
| AAAACATG | 0.28 ± 0.024 |
| GGATGTTA | 0.0759 ± 0.064 |
| AAAGCGGT | 0.0199 ± 0.011 |
| ACTAATAA | 0.182 ± 0.058 |
| GAAGTAAC | 0.0916 ± 0.087 |

| Sequence | PBM 8-mer E-score |
| --- | --- |
| ACGAAATG | 0.158 ± 0.068 |
| ATAACAAG | 0.223 ± 0.0096 |
| GTATTACA | 0.245 ± 0.00083 |
| ACTTGGCA | 0.0244 ± 0.14 |
| ATCCACAT | 0.287 ± 0.022 |
| AATTATAA | 0.214 ± 0.072 |
| ATCAATTA | 0.225 ± 0.04 |
| CTGTGTAA | -0.00451 ± 0.0057 |
| CTATCTCC | -0.00138 ± 0.076 |
| ACAAATGT | 0.277 ± 0.073 |
| CCATGTTA | 0.103 ± 0.095 |
| AATTCCCC | 0.0165 ± 0.05 |
| ACGCATGA | 0.127 ± 0.021 |
| AAGCATAC | 0.105 ± 0.023 |
| ATCACGTC | 0.167 ± 0.0029 |
| GCATGTGA | 0.314 ± 0.013 |
| CGCTTAAG | -0.0549 ± 0.15 |
| AGTGGAGG | 0.0658 ± 0.0029 |
| CCGTACCA | -0.129 ± 0.033 |
| ACATGCGT | 0.313 ± 0.081 |
| CATATACC | -0.0092 ± 0.047 |
| TGCTTGAA | 0.0947 ± 0.15 |

| Sequence | PBM 8-mer E-score |
| --- | --- |
| ATTGCGTA | 0.188 ± 0.035 |
| CACGAGGA | 0.217 ± 0.02 |
| AAGCATGG | 0.219 ± 0.031 |
| CTGTTATA | 0.055 ± 0.085 |
| CCATGCGA | 0.087 ± 0.11 |
| CATGTTGG | 0.156 ± 0.063 |
| AGTAAACG | 0.0125 ± 0.018 |
| CGCGTGTA | 0.29 ± 0.052 |
| AAGTACAA | 0.225 ± 0.15 |
| ACGAGTCG | -0.0792 ± 0.021 |
| ATAGTCAG | 0.0518 ± 0.079 |
| CTGAGATA | -0.222 ± 0.091 |
| CTTTATAA | 0.127 ± 0.026 |
| CCATGCGC | 0.153 ± 0.069 |
| TAGATTGA | -0.00515 ± 0.13 |
| CCGCGTAG | -0.0165 ± 0.042 |
| ACATGTCA | 0.204 ± 0.057 |
| CTACCCGC | -0.143 ± 0.13 |
| AAGTGCAT | 0.115 ± 0.097 |
| ACCACGTG | 0.4956 ± 0.0014 |
| AATGAATG | 0.2671 ± 0.0011 |
| ATAATCAT | 0.285 ± 0.0003 |

| Sequence | PBM 8-mer E-score |
| --- | --- |
| CTTTGTTC | 0.0437 ± 0.024 |
| CTGGACAA | -0.0424 ± 0.18 |
| ACACGCGC | 0.259 ± 0.026 |
| TCACGTGA | 0.444 ± 0.018 |
| ACCATACA | 0.0446 ± 0.2 |
| GAAAGCCA | -0.0183 ± 0.048 |
| TCGCTACA | -0.0172 ± 0.075 |
| ACTATATA | 0.274 ± 0.0075 |
| ACTTGGTC | 0.0597 ± 0.089 |
| CCAGTGAA | -0.0413 ± 0.11 |
| ATACGATC | -0.0258 ± 0.1 |
| CCGCATGC | 0.2 ± 0.02 |
| CTATGTAA | -0.0284 ± 0.05 |
| GTAGAGAC | -0.0752 ± 0.086 |
| GGGATGAA | -0.0123 ± 0.093 |
| AACGCAGT | -0.173 ± 0.062 |
| AAGGAGCC | -0.118 ± 0.072 |
| GGTAAAAA | -0.00424 ± 0.074 |
| ATTTCGTG | 0.0519 ± 0.051 |
| ATAACATC | 0.187 ± 0.028 |
| CCGCTGAC | -0.231 ± 0.04 |
